From PubChem
Rows were chosen to be rich in hits. Some 9.9% of all compounds tested hit in one or more screens of this group.
MCF10A rerep: induces DNA re-replication in MCF 10a normal breast cells | MCF 10A DNA re-replication, Hoechst nuclear intensity, 48 h | Potency, µM (titrated, usually from 46.1 µM), inactives show at the top dose activity, positive = re-replication, actives largely listed as activators | hit rate 2.9% among 350,000 | AID 624296; further: potency means the concentration at half of the fitted maximal effect; % of control where 0% means no effect; nearly all actives have a fitted effect of over 50% in size
IL1B secr inh: inhibitors of inflammasome signaling (IL-1 beta secretion) | activity change, % at 57.5 µM | THP-1 LPS/ATP IL-1B secretion, AlphaLISA, 16 h; hits give low values | AID 743279 | hit rate 4.7% among 360,000; in the data active means activity change below about -50%; inconclusive means mostly about -30% to -49%; further: on the % scale 0 is the no-effect control and ±100 the full control effect
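THP-1 cells pretreated 1 hr with compounds (up to 57.5 uM final), then stimulated with LPS (250 ng/mL final) plus ATP (1.25 mM final); secreted IL-1B measured by AlphaLISA after 16 hr, decreased signal indicating inhibition.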
KB-3-1 tox: KB-3-1 parental cell cytotoxicity; KB-3-1 viability, CellTiter-Glo ATP luminescence, 72 h; Potency, µM (series often up to 46.1 µM), most hits filed as cytotoxic; hit rate 1.4% among 400,000; AID 1347075; further: potency means the concentration at half of the fitted maximal effect; on the % scale 0 is the no-effect control and ±100 the full control effect; nearly all actives have a fitted effect of over 60% in size
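Viability of parental KB-3-1 cells, measured by CellTiter-Glo luminescence, followed a 72 h incubation at 37 °C with pinned compounds in phenol-red-free DMEM containing 10% FBS.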
KB-V1 MDR tox: kills drug-selected multidrug resistant KB-V1 cells; KB-V1 MDR cells viability, CellTiter-Glo, 72 h; Potency, µM (series often up to 46.1 µM), most hits filed as cytotoxic; hit rate 3.4% among 400,000; AID 1347076; further: potency means the concentration at half of the fitted maximal effect; on the % scale 0 is the no-effect control and ±100 the full control effect; nearly all actives have a fitted effect of over 60% in size
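Cytotoxicity via CellTiter-Glo luminescence after 72 h compound exposure at 37 degrees C. Cells: drug-selected KB-V1 line, DMEM phenol-red free plus 10% FBS. Compounds tested at multiple concentrations; normalized data fitted to concentration-effect curves.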
SW480 rerep: inducers of DNA re-replication in SW480 colon cancer cells | SW480 DNA re-replication, Hoechst DNA content imaging, 48 h | Potency, µM (highest dose often 46.1 µM), for the others: top-dose re-replication activation, hits mostly activators | hit rate 1.8% among 340,000; further: potency means the concentration at half of the fitted maximal effect; % of control where 0% means no effect; nearly all actives have a fitted effect of over 55% in size
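Treated cells incubate 48 hr (37 C, 5% CO2), are stained 40 min with Hoechst, and nuclear fluorescence is enumerated; a rise in nuclei with high DNA signal marks re-replication.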
Active calls of the source: *; i = inactive; ? = inconclusive; nt = not tested or not shown. Unless noted, the call rests on the fitted dose curve; in most records, active means well fitted curve in the direction sought with a large enough effect; inconclusive means small, poorly fitted or top-dose-only effect, or another doubt; inactive means no such curve, though single readings can be large; an effect the other way counts as inactive or inconclusive.

SMILES	MCF10A rerep	IL1B secr inh	KB-3-1 tox	KB-V1 MDR tox	SW480 rerep
CCS(=O)(=O)N1Cc2ccccc2CC1C(=O)Nc1nc2c(C)cccc2s1 (stereo unspecified)	-32.3%	-14.5	i	2.91µM*	6.9%
COc1ccc(CCn2c(=N)c(C(=O)NC3CCCC3)cc3c(=O)n4cccc(C)c4nc32)cc1	248.3%	5.4	?	?	?
CC(C)[n+]1ccn(C2=C([O-])c3ccccc3C(=O)/C2=N\S(=O)(=O)c2ccccc2)c1	4.8%	nt	?	i	?
O=C(Nc1ccccc1-c1nnc(SCc2ccccc2Cl)o1)c1ccccc1	?	27.9	i	14.6µM*	4.1%
CCN(CC)c1ccc(/C=N/Nc2nc(C)cc(=O)[nH]2)c(O)c1	8.2µM*	91.5	1.16µM*	?	?
C[C@@H]1CCCCCCCCC(=O)OCCN[C@H](C)CCCCCCCCC(=O)OCCN[C@H](C)CCCCCCCCC(=O)OCCN1	?	-58.6*	i	i	?
CN1CCN(CCCNC(=O)c2cnn(-c3ccc(F)cc3)c2-n2cccc2)CC1	nt	nt	i	i	nt
Cn1nnnc1SCCNCc1ccc(OCc2ccc(Cl)cc2)cc1	nt	nt	i	?	nt
CC(=O)C1=NN(c2ccccc2)C2(S1)S/C(=C\c1ccccc1)C(=O)N2c1ccccc1 (stereo unspecified)	?	-13.4	i	i	5.17µM*
O=C(CN1CCC(n2nnc3cc(F)ccc32)CC1)NCc1ccco1	2.8%	9.5	i	i	0.7%
COc1ccc(S(=O)(=O)Nc2ccc(Cc3ccncc3)cc2)cc1OC	10.2%	?	?	?	-2.9%
Cc1nn(-c2cccc(Cl)c2)c2nc(-c3ccco3)cc(C(=O)O)c12	14.6µM*	7.6	i	i	-4.8%
Cc1ccccc1NC(=O)Nc1nc(CN)cs1	nt	14.1	i	i	nt
Cc1cccc(OC(=O)c2snnc2C)c1	nt	nt	i	i	nt
Cc1ccn2cc(-c3ccc(NS(=O)(=O)c4ccccc4)cc3)nc2c1	?	1.5	i	16.4µM*	-44.5%
COc1ccc(/C=C/c2nc3ccccc3n2C)cc1	15.4%	-72.6*	5.17µM*	4.11µM*	0.7%
O=C(/C=C/c1cccs1)Nc1nccs1	?	42.0	i	i	2.6%
OC(CN(c1ccccc1)c1ccccc1)Cn1cnc2ccccc21 (stereo unspecified)	6.4%	-12.2	?	18.4µM*	-1.6%
CC/C(=N\NC(=O)CCC(=O)NCc1ccccc1)c1ccc(O)cc1	?	11.7	3.26µM*	i	?
COc1ccc(C(=O)N2CCN(c3ccccn3)CC2)cc1[N+](=O)[O-]	0.9%	14.1	i	?	-16.3%
CCN1CCN(CCCNC(=O)c2cc3c(s2)-c2c(C)cccc2OC3)CC1	nt	nt	i	i	nt
Clc1ccccc1CSc1nnc(-c2ccncc2)o1	8.2%	0.0	i	i	1.9%
O=c1nc2n(-c3ccccc3F)c3ccccc3cc-2c(=O)[nH]1	nt	nt	i	?	nt
Cc1cc(=O)[nH]c(NN=Cc2cc(Br)ccc2O)n1	?	?	?	0.581µM*	?
Cc1ccc(C(=O)Nc2nnc(S(=O)(=O)N(C)Cc3ccc(Cl)cc3)s2)cc1	nt	nt	i	i	nt
SMILES	MCF10A rerep	IL1B secr inh	KB-3-1 tox	KB-V1 MDR tox	SW480 rerep
CCN1CCN(c2cc(C)nc(-c3ccccc3O)n2)CC1	6.4%	-69.0*	i	i	-5.0%
CCC(C)(c1nnnn1-c1c(C)cccc1C)N(N=O)c1ccccc1Cl (stereo unspecified)	?	0.0	?	18.4µM*	nt
O=C(CNC(=O)Cn1cnc2sc3c(c2c1=O)CCCC3)NCc1ccccn1	-3.2%	10.9	i	i	1.0%
COc1ccc(C(=O)NCC(c2ccc3c(c2)OCO3)N2CCN(C)CC2)cc1OC (stereo unspecified)	nt	nt	i	i	nt
CCOC(=O)c1c(-c2ccc(F)cc2)csc1NC(=O)CCN1CCOCC1	14.0%	6.6	i	14.6µM*	1.4%
CC(C)c1ccc(C(=O)NC(=S)Nc2ccc3[nH]c(=O)[nH]c3c2)cc1	2.2%	-20.1	i	i	15.8%
Cc1ccc(N=C2C(=O)Nc3ccc(Br)cc32)cc1	?	65.3	i	i	?
CN1/C(=C\C(=O)COc2ccc3c(c2)OCO3)C(C)(C)c2ccccc21	13µM*	-78.4*	?	?	?
Cc1nc2c(-c3ccccc3)c(C)nn2c(C)c1CCC(=O)NCc1ccc(F)cc1	nt	nt	i	i	nt
CCOC(=O)c1noc2nc(C)n(CC(=O)NC(C)CC)c(=O)c12 (stereo unspecified)	nt	nt	?	i	nt
O=C(O)c1cccc(NC(=O)C23CC4CC(C2)CC(n2cnc(Cl)n2)(C4)C3)c1	1.0%	15.8	i	?	-4.3%
O=C(O)CCCCCN1C(=O)c2ccc(C(=O)O)cc2C1=O	14.6µM*	16.4	i	i	-25.0%
Cc1cccc(-n2ncc3c(NCc4ccco4)ncnc32)c1	16.4µM*	-8.6	?	i	?
Cc1ccc(C2=NC3(CCCC3)N=C2SCC(=O)Nc2ccc3c(c2)OCCO3)cc1	?	-94.3*	i	i	20.6µM*
CCOC(=O)c1c(-c2cccs2)csc1NC(=O)C(C)(C)C	13µM*	17.6	i	14.6µM*	-4.1%
Cc1nc(NCCN2CCOCC2)c2oc3ccccc3c2n1	-4.2%	2.7	i	i	-13.7%
CCOC(=O)c1c(NC(=O)CSc2nnc(C)s2)sc2c1CCC(C)C2 (stereo unspecified)	?	-9.8	i	10.3µM*	0.7%
COc1cccc(-c2cc(NC=O)c3ncc(-c4ccc(OC)c(OC)c4)n3c2)c1	nt	-29.7	13µM*	14.6µM*	nt
CCOC(=O)c1ccc(NC(=O)c2ccccc2N(C)S(=O)(=O)c2ccccc2)cc1	-38.8%	-15.5	?	?	-8.4%
